# Source: PubChem BioAssay (NCATS)
# Inconclusive results are not listed. Where a call stands in place of a potency, no number is given. Activity calls are given as the source filed them. Unless noted, calls come from the whole dose curve; as a rule, active = well fitted curve in the direction sought with a large enough effect; inconclusive = small, poorly fitted or top-dose-only effect, or another doubt; inactive = no such curve, though single readings can be large; an effect the other way counts as inactive or inconclusive.
# Tests used:
# [1] = qHTS for differential inhibitors of proliferation of Plasmodium falciparum line W2 (AID 1883); details: Potency: Plasmodium falciparum W2 proliferation inhibition;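 note: potency is the fitted concentration of half-maximal effect; parasites grown with compound for 72 h before lysis and staining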
# [2] = target: Ferritin light chain (Equus caballus) (UniProt P02791); assay: qHTS Validation Assay for Identification of Novel General Anesthetics (AID 2323); note: series mostly up to about 77 µM
# Sequence of Ferritin light chain (Equus caballus) (P02791 2-175 limits assumed): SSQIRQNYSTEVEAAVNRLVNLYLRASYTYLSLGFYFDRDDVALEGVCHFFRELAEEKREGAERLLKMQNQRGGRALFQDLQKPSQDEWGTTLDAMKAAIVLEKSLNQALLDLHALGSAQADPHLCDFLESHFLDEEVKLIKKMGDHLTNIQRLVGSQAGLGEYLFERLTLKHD
# Procedure, shortened: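 Competitive displacement of profluorescent 1-aminoanthracene (1-AMA, 50% saturated solution in PBS) from 10 uM horse-spleen apoferritin. Compounds incubated 10 min at room temperature; fluorescence read at 380 nm excitation/535 nm emission, normalized to free 1-AMA and complex, fitted with four-parameter Hill equation.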
# [3] = target: ATP-dependent DNA helicase Q1 (Homo sapiens) (UniProt P46063); assay: qHTS Validation Assay for Inhibitors of RecQ-Like Dna Helicase 1 (RECQ1) (AID 2353)
# Sequence of ATP-dependent DNA helicase Q1 (Homo sapiens) (P46063 whole entry, looked up): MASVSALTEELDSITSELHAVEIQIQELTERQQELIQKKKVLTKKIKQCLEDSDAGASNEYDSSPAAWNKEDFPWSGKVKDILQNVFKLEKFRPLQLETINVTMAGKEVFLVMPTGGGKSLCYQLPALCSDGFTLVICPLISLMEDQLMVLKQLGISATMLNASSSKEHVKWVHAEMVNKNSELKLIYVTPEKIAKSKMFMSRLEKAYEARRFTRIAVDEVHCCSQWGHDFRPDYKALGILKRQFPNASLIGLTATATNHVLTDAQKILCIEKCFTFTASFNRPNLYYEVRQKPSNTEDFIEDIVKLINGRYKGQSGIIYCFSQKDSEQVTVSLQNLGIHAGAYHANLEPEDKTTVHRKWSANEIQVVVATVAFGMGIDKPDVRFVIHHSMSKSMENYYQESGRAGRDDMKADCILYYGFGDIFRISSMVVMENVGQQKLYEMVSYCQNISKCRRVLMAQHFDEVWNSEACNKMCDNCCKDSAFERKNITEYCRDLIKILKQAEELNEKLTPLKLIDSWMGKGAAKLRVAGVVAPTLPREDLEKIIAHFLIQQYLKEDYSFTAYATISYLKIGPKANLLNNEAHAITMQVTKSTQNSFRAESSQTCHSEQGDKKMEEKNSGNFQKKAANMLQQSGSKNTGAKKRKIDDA
# Procedure, shortened: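 RECQ1T1 50 nM; forked duplex (20 bp + 30-nt ss tails) 200 nM, ATP 2 mM final; pH 8.0, 2 mM MgCl2, 2.5 ug/ml poly(dI-dC); 15 min compound preincubation; discontinuous kinetic read over 2 h at RT.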
# [4] = target: RecQ-like DNA helicase BLM (Homo sapiens) (UniProt P54132); assay: qHTS Validation Assay for Inhibitors of Bloom's syndrome helicase (BLM) (AID 2364); note: potency is the fitted concentration of half-maximal effect
# Sequence of RecQ-like DNA helicase BLM (Homo sapiens) (P54132 whole entry, looked up): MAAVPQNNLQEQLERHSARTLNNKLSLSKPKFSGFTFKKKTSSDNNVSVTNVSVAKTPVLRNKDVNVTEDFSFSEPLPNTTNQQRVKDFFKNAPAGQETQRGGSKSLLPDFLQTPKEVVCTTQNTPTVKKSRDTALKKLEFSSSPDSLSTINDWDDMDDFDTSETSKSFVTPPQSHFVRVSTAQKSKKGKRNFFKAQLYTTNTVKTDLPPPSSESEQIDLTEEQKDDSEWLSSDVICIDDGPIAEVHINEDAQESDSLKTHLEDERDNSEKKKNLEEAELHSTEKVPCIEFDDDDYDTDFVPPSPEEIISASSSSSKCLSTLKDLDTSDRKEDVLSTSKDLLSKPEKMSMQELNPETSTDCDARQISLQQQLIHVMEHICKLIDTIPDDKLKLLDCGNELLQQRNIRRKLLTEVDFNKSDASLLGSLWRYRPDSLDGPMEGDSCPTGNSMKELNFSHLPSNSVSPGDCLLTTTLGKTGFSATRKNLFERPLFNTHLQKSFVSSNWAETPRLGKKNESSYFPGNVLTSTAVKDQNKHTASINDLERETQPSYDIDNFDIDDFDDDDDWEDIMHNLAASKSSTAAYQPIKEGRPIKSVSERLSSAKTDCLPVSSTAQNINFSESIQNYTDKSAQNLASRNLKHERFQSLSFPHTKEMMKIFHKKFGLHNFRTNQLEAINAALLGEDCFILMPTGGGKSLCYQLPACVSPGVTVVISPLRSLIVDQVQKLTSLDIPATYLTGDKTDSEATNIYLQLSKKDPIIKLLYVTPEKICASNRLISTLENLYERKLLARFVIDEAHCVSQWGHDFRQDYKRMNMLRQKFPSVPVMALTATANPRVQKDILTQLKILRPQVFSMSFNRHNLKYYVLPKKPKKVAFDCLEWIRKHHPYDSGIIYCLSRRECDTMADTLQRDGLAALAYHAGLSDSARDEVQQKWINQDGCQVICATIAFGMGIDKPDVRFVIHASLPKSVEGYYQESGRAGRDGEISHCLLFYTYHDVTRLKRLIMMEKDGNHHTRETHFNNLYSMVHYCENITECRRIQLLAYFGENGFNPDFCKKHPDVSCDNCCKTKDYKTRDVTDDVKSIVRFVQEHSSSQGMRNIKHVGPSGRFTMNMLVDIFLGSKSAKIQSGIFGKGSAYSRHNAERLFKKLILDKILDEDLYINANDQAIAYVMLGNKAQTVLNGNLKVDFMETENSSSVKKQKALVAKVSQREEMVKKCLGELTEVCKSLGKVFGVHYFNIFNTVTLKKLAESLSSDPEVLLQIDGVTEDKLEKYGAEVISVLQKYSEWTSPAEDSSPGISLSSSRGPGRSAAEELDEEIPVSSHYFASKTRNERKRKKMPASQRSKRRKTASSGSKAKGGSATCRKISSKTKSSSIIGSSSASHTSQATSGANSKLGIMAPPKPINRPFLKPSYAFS
# Procedure, shortened: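 BLM 50 nM in 25 mM Tris-HCl pH 8.0, 5 mM NaCl, 2 mM MgCl2, 1 mM DTT, 0.01% Tween-20, 2.5 ug/ml poly(dI-dC); 15 min cpd preinc, RT. Start: 200 nM forked DNA + 2 mM ATP (final). TAMRA read, 2 reads 2 h apart.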
# [5] = Cytometric Cell-Based qHTS for Inhibitors of the mTORC1 Signaling Pathway in MEF (Tsc2-/-, p53-/-) Cells (AID 2660);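 note: Tsc2 and p53 null MEFs carrying empty vector with compound for 24 h; percent of cells above a phospho-rpS6 to PI ratio cutoff in each well; series mostly up to about 38 µM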
# Procedure, shortened: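 Immunofluorescence qHTS of rpS6 Ser235/236 phosphorylation: MEFs (Tsc2-/-, p53-/-) treated 24 h, 37 C, in DMEM + 10% FBS. Alexa-488 signal normalized to PI count, referenced to rapamycin (7.5 nM) and DMSO; PI cell number recorded for viability.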
# [6] = High Content Imaging Cell-Based qHTS for Inhibitors of the mTORC1 Signaling Pathway in MEF (Tsc2-/-, p53-/-) Cells (AID 2666);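 note: percent of cells scored positive for phospho-rpS6 Ser235/236 immunostaining by imaging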
# Procedure, shortened: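 Inhibition of rpS6 phosphorylation is measured by immunofluorescence imaging in empty-vector Tsc2-/-, p53-/- mouse embryonic fibroblasts after 24 hrs compound exposure at 37 degree Celsius. Results are reported as % positive cells per well.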
# [7] = High Content Imaging Cell-Based qHTS for Inhibitors of the mTORC1 Signaling Pathway in MEF Cells (AID 2667);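 note: Tsc2-/- p53-/- MEFs stably re-expressing wild-type Tsc2 exposed 24 h; series mostly up to about 38 µM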
# Procedure, shortened: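 Fixed-cell imaging of phospho-S6 (Ser235/236, Alexa-488) after 24 hrs of compound treatment at 37 degree Celsius. Signal was normalized to Hoechst, and thresholds from the highest and lowest wells split cells into % active versus % non-active.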
# [8] = qHTS Assay for Identification of Small Molecule Inducers of Hypoxia Response (AID 2120; active = well fitted curve in the direction sought with a large enough effect in the signal ratio, with a control signal flat, not every such curve was filed as active; the % refers to the signal ratio)
# Procedure, shortened: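 Cell-based qHTS for reporter induction: hypoxia response element controlled beta-lactamase in ME-180 cells. Compounds incubated 17 h at 37 degrees C; activity from blue/green (460/530 nm) ratio, inducers ranked by AC50.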
# [9] = qHTS for differential inhibitors of proliferation of Plasmodium falciparum line HB3 (AID 1886); details: Potency: Plasmodium falciparum HB3 proliferation inhibition;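 note: potency is the fitted concentration of half-maximal effect; parasites grown with compound for 72 h before SYBR Green readout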
smiles,measurement,setting,value
CC(C)Oc1cccnc1N(C)C1CCN(Cc2ccccc2)CC1,Potency,[1],4.47 µM (active)
same,outcome,[2],inactive
same,outcome,[3],inactive
same,Potency,[4],inactive
same,Potency,[5],inactive
same,Potency,[6],inactive
same,Potency,[7],inactive
Nc1ccc([N+](=O)[O-])cc1,outcome,[8],inactive
Clc1ccc(C(c2ccc(Cl)cc2)n2cc[n+](CC(OCc3ccc(Cl)cc3Cl)c3ccc(Cl)cc3Cl)c2)cc1 (centres undefined),Potency,[1],3.98 µM (active)
same,Potency,[9],4.47 µM (active)
same,Potency,[4],28.2 µM (active)
CCn1cc(C(=O)O)c(=O)c2cc3c(cc21)OCO3,outcome,[2],inactive
CN[C@@H](C)[C@H](O)c1ccccc1,outcome,[2],inactive
same,outcome,[3],inactive
